Measured values taken from the supplement of paper PMC10849652.
Targets with a hit are over-represented here; the source holds about 7,900 in all. About 0.6% of all pairs of compound and target were hits.

Compound: O=C1NC(=O)C(c2cnc3ccccn23)=C1c1cn2c3c(cc(F)cc13)CN(C(=O)N1CCCCC1)CC2
Experiment: log2 fold change, soluble protein after heating vs DMSO (PISA); higher = thermal stabilisation; K562 cells, 10 uM, 30 min; active = over 0.2 and 3.5 SD of the protein, either way, in both replicates (recomputed)
In short: (§1)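 K562 cells (2×10^6 cells/mL) were treated with 10 μM compound for 30 min, and aliquots were heated for 3 min over 48°C-58°C. Pooled aliquots were extracted in PBS with 0.5% NP-40 at 4°C, and the supernatant after 21,000xg for 90 min was measured by TMTpro 16plex LC-MS/MS with channel sums equalised. Reported thermal stability, relative to control samples and from duplicates, is a log2 fold change.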

Chain of UniProt P48645 (P48645 whole entry, looked up): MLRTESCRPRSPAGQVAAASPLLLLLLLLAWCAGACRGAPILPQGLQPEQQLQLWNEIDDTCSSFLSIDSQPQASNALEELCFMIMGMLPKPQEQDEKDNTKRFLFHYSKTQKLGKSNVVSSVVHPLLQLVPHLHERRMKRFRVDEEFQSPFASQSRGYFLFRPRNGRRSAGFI
Chain of UniProt Q12769 (Q12769 whole entry, looked up): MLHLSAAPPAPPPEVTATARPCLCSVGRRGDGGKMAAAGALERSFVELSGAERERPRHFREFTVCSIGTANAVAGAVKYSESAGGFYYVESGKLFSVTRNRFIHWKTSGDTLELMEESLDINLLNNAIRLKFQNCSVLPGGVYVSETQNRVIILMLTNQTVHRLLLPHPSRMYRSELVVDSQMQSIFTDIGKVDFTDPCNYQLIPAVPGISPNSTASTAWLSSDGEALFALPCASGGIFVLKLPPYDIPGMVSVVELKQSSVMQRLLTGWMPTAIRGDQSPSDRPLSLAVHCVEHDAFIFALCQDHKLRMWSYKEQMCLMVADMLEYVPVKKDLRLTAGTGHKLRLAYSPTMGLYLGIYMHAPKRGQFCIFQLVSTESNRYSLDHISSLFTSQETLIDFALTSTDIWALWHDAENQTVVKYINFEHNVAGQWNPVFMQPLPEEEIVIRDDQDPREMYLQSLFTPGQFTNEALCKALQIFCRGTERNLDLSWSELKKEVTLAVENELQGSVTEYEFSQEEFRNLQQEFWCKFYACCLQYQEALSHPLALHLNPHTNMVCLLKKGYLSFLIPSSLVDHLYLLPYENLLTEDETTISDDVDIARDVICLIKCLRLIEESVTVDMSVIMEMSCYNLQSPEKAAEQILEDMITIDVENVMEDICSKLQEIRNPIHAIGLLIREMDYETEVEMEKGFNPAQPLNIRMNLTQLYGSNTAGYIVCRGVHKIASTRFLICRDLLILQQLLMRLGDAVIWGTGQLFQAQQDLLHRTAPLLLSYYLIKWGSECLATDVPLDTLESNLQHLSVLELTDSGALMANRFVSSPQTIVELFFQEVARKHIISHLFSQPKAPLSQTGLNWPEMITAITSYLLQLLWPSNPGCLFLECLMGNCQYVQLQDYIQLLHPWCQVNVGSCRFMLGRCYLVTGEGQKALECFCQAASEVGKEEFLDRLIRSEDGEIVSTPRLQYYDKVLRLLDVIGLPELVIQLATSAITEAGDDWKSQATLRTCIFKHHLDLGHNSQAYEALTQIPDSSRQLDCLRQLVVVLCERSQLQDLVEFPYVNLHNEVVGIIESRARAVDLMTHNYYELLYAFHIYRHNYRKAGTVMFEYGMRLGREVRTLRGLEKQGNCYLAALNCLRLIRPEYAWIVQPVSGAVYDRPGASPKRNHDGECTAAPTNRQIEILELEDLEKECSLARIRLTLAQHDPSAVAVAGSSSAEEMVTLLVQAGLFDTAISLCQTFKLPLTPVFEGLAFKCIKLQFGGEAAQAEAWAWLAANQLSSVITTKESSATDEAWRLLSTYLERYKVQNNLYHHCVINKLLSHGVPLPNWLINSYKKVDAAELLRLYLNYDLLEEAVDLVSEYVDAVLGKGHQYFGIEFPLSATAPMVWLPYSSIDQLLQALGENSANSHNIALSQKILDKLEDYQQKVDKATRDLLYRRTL
Chain of UniProt O60361 (O60361 whole entry, looked up): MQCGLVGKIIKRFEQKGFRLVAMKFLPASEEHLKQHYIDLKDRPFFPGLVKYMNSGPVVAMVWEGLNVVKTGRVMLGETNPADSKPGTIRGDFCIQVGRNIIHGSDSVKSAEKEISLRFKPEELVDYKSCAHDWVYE
Chain of UniProt O43847 (O43847 whole entry, looked up): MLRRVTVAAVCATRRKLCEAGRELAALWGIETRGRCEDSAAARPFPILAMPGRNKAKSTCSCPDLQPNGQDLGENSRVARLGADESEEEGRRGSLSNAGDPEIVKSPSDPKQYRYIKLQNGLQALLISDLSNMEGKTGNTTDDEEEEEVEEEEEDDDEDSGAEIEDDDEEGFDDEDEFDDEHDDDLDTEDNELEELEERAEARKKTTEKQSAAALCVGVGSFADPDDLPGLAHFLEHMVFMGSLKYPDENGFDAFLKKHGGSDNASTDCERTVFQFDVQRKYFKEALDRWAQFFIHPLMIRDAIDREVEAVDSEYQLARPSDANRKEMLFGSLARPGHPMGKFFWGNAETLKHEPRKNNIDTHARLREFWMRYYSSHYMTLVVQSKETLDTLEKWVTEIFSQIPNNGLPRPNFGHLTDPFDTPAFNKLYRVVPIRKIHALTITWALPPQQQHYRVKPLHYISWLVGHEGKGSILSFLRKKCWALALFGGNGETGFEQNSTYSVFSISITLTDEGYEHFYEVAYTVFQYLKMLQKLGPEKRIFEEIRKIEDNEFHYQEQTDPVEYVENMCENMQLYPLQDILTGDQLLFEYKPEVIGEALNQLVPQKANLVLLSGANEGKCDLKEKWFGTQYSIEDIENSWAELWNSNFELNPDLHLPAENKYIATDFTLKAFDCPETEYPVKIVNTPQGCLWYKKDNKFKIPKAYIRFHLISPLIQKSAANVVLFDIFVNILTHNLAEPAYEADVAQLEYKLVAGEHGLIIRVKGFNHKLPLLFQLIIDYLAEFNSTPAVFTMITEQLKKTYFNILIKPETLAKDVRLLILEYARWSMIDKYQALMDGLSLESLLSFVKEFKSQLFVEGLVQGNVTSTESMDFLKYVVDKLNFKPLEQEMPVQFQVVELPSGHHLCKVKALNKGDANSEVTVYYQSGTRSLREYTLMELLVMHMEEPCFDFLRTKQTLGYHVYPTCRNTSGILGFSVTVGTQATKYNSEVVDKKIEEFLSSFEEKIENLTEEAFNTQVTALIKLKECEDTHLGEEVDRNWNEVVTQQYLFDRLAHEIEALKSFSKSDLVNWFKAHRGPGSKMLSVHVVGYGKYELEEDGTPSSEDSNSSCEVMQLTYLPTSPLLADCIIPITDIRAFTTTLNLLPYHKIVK
Chain of UniProt Q9BT67 (Q9BT67 whole entry, looked up): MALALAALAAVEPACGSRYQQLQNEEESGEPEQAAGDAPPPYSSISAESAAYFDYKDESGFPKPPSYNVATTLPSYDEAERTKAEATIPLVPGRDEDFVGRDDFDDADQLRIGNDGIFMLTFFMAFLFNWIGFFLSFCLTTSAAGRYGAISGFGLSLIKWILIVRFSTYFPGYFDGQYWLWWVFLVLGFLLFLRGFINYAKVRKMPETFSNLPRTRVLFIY
Chain of UniProt Q9UH92 (Q9UH92 whole entry, looked up): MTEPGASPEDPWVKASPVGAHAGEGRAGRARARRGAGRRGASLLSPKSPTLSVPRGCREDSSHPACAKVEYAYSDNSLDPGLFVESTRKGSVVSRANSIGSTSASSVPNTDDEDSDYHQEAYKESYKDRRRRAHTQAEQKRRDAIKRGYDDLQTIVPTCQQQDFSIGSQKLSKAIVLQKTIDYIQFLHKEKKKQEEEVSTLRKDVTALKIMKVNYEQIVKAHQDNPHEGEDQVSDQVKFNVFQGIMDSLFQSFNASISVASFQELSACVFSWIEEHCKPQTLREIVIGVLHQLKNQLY
Chain of UniProt Q68DK7 (Q68DK7 whole entry, looked up): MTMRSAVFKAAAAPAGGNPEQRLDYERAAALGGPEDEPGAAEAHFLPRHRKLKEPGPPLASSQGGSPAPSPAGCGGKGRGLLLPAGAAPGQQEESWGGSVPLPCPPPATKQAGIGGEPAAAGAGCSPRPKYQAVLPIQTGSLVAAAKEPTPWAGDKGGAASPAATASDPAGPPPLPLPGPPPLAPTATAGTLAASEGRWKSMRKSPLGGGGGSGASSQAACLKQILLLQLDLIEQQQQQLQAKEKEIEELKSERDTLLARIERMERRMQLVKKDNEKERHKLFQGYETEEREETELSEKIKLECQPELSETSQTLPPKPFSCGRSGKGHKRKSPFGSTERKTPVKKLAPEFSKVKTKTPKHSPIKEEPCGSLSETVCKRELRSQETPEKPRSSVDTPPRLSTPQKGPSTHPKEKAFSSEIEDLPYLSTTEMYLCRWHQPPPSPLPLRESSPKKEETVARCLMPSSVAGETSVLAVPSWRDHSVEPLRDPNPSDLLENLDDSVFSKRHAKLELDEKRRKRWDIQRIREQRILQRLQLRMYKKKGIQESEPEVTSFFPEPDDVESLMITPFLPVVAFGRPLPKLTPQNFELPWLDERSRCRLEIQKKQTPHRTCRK
Chain of UniProt P40261 (P40261 whole entry, looked up): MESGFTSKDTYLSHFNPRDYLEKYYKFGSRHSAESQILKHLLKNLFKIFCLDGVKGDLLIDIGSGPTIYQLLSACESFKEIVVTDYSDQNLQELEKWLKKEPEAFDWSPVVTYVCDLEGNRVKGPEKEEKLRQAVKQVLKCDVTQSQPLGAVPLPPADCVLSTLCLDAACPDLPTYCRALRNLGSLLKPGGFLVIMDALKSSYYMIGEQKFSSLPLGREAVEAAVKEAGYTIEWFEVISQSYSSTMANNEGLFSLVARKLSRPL
Chain of UniProt Q6N063 (Q6N063 whole entry, looked up): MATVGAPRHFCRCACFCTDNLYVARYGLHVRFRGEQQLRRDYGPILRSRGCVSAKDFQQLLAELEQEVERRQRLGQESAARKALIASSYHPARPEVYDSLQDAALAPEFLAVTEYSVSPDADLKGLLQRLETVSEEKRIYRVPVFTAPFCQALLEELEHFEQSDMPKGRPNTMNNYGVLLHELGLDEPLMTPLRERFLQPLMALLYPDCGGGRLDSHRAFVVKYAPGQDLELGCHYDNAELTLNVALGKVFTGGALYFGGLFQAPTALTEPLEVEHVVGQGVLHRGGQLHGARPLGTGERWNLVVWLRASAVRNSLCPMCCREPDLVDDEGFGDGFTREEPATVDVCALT
Chain of UniProt O75438 (O75438 whole entry, looked up): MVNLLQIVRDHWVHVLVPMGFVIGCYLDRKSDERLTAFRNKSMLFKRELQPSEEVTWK
Chain of UniProt O75607 (O75607 whole entry, looked up): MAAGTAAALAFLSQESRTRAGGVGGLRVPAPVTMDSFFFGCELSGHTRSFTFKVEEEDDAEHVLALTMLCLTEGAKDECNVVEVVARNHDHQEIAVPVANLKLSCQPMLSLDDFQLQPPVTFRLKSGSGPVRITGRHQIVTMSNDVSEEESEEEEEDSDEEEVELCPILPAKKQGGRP

Row | Target | log2 fold change
1 | NMU (UniProt P48645) | 0.144 (inactive)
2 | NAGPA (UniProt Q9UK23) | 0.043 (inactive)
3 | NNMT (UniProt P40261) | -0.042 (inactive)
4 | NKAP (UniProt Q8N5F7) | 0.111 (inactive)
5 | OGFOD2 (UniProt Q6N063) | -0.073 (inactive)
6 | NUP160 (UniProt Q12769) | 0.021 (inactive)
7 | P4HA2 (UniProt O15460) | 0.201 (inactive)
8 | NA, A0A494C071 | -0.022 (inactive)
9 | MOB2 isoform 3 (UniProt Q70IA6) | -0.368 (inactive)
10 | NRDC isoform 2 (UniProt O43847) | -0.05 (inactive)
11 | OAT (UniProt P04181) | -0.031 (inactive)
12 | MON1A (UniProt Q86VX9) | -0.013 (inactive)
13 | NDFIP1 (UniProt Q9BT67) | 0.352 (inactive)
14 | NME2P1 (UniProt O60361) | -0.011 (inactive)
15 | MYO19 (UniProt Q96H55) | 0.232 (inactive)
16 | MSL1 (UniProt Q68DK7) | -0.153 (inactive)
17 | NDUFB1 (UniProt O75438) | -0.124 (inactive)
18 | NUMBL (UniProt Q9Y6R0) | 0.016 (inactive)
19 | NELFCD (UniProt Q8IXH7) | -0.12 (inactive)
20 | MTFR1L (UniProt Q9H019) | -0.014 (inactive)
21 | NUP98 (UniProt P52948) | 0.001 (inactive)
22 | NECTIN2 isoform 2 (UniProt Q92692) | -0.495 (inactive)
23 | MRPS16 (UniProt Q9Y3D3) | -0.016 (inactive)
24 | MLX (UniProt Q9UH92) | -0.086 (inactive)
25 | OPHN1 (UniProt O60890) | -0.046 (inactive)

Compound: c1cc(OCCN2CCCCC2)cc(-c2n[nH]c3ccc(-c4nnc[nH]4)cc23)c1
Experiment: as above
In short: as §1

Row | Target | log2 fold change
26 | NMU (UniProt P48645) | -0.08 (inactive)
27 | NIPSNAP3B (UniProt Q9BS92) | -0.09 (inactive)
28 | NFYB (UniProt P25208) | 0.033 (inactive)
29 | MYLK (UniProt Q15746) | 0.204 (inactive)
30 | NAP1L1 (UniProt B7Z9C2) | 0.179 (inactive)
31 | NAGPA (UniProt Q9UK23) | -0.023 (inactive)
32 | NNMT (UniProt P40261) | 0.139 (inactive)
33 | NKAP (UniProt Q8N5F7) | -0.144 (inactive)
34 | MMADHC (UniProt Q9H3L0) | 0.031 (inactive)
35 | OGFOD2 (UniProt Q6N063) | -0.012 (inactive)
36 | OVCA2 (UniProt Q8WZ82) | 0.08 (inactive)
37 | NUP160 (UniProt Q12769) | -0.09 (inactive)
38 | NPM3 (UniProt O75607) | -0.101 (inactive)
39 | P4HA2 (UniProt O15460) | -0.021 (inactive)
40 | NA, A0A494C071 | -0.086 (inactive)
41 | NRDC isoform 2 (UniProt O43847) | -0.06 (inactive)
42 | MRFAP1 (UniProt Q9Y605) | -0.028 (inactive)
43 | NCBP2AS2 (UniProt Q69YL0) | -0.046 (inactive)
44 | OAT (UniProt P04181) | 0.006 (inactive)
45 | MON1A (UniProt Q86VX9) | -0.275 (inactive)
46 | NDFIP1 (UniProt Q9BT67) | 0.007 (inactive)
47 | NME2P1 (UniProt O60361) | -0.161 (inactive)
48 | ORC5 (UniProt O43913) | -0.004 (inactive)
49 | MSL1 (UniProt Q68DK7) | 0.017 (inactive)
50 | NDUFB1 (UniProt O75438) | 0.012 (inactive)
51 | NUP98 (UniProt P52948) | -0.073 (inactive)
52 | NECTIN2 isoform 2 (UniProt Q92692) | 0.09 (inactive)
53 | MRPS16 (UniProt Q9Y3D3) | -0.036 (inactive)
54 | MLX (UniProt Q9UH92) | -0.175 (inactive)
55 | OPHN1 (UniProt O60890) | 0.094 (inactive)
